# Measured values published in PubChem BioAssay AID588697 (Southern Research Specialized Biocontainment Screening …, 2011).
# Records with an inconclusive call do not appear. The source made the active and inactive calls.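 Rule for the calls: active = inhibition of at least 30% at any tested concentration; inactive = the rest, inconclusive results apart.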
# Test system: M18 aspartyl aminopeptidase (Plasmodium falciparum 3D7)
# Assay: P. falciparum M18 aspartyl aminopeptidase inhibition – biochemical, QFRET fluorogenic substrate, counter-screen for PfM17LAP inhibitor project, dose response (AID 588697)
# Settings: recombinant PfM18AAP, H-Glu-NHMec fluorogenic substrate; series mostly up to 100 µM
row,Compound,outcome
1,COC(=O)c1c(NC(=O)c2ccccc2C(=O)O)sc2c1CCCC2,inactive
2,CC1=C(C)CC(C(=O)Nc2ccc(Oc3ccc(Cl)cc3)cc2)C(C(=O)O)C1 (stereo not drawn),inactive
3,O=C(Cc1cccc2ccccc12)NO,inactive
4,COC(=O)c1ccccc1NC(=O)c1ccc2c(Cl)c3c(nc2c1)CCC3,inactive
5,Cc1cc(=O)[nH]c(SCC(=O)Nc2ccccc2)n1,inactive
6,COC(=O)c1cc(OC)c(OC)cc1NC(=O)c1sc2nc(C)ccc2c1N,inactive
7,O=C(Nc1ccc(Cl)cc1)Nc1ccccc1C(=O)O,inactive
8,COC(=O)c1c(NC(=O)C2CCCCC2C(=O)O)sc2c1CCC(c1ccccc1)C2 (stereo not drawn),inactive
9,CC1=C(C)CC(C(=O)Nc2nc(-c3cc(C)ccc3C)c(C)s2)C(C(=O)O)C1 (stereo not drawn),inactive
10,NC(N)=NCCC[C@H](N)C(=O)NO,inactive
11,CC(C)C[C@H](N)C(=O)NO,inactive
12,Cc1cc(SCC(=O)Nc2ccccc2C(=O)O)nc2ccccc12,inactive
13,O=C(CSc1nc(O)cc(=O)[nH]1)Nc1ccccc1,inactive
14,CCn1c2ccccc2c2cc(NC(=O)CSc3nc(C)cc(=O)[nH]3)ccc21,inactive
15,COC(=O)c1c(NC(=O)C2CC=CCC2C(=O)O)sc(C)c1-c1ccc(C)cc1 (stereo not drawn),inactive
16,O=C(CSc1nccc(=O)[nH]1)Nc1ccc(N2CCOCC2)cc1,inactive
17,O=C(O)c1ccccc1C(=O)Nc1nc2c(s1)CCCC2,inactive
18,COc1cc(NC(=O)CSc2ccccc2)c(C(=O)O)cc1OC,inactive
19,Cc1ccc(NC(=O)CSc2nc(O)cc(=O)n2Cc2ccccc2)cc1,inactive
20,COC(=O)c1ccccc1NC(=O)c1cc2cc3ccc(C)cc3nc2s1,inactive
21,O=C(CSc1ccccc1)Nc1cccc2c1C(=O)NC2=O,inactive
22,O=C(CSc1nccc(=O)[nH]1)Nc1ccc(Oc2ccccc2)cc1,inactive
23,CCC(C)(C)C1CCc2c(sc(NC(=O)C3CC(C)=C(C)CC3C(=O)O)c2C(=O)OC)C1 (stereo not drawn),inactive
24,COc1cc(NC(=O)c2ccc(-c3ccccc3)cc2)c(C(=O)O)cc1OC,inactive
25,O=C1OCCC1Sc1nnc(NC2CCCCC2)s1 (stereo not drawn),inactive
26,N[C@@H](Cc1c[nH]c2ccccc12)C(=O)NO,inactive
27,COc1ccc(-c2nnc(NC(=O)C3CC(C)=C(C)CC3C(=O)O)s2)cc1 (stereo not drawn),inactive
28,CC1CCc2sc(C(=O)Nc3cccc4c3C(=O)NC4)cc2C1 (stereo not drawn),inactive
